# High-throughput results: PubChem BioAssay, Broad Institute
# Only a selection was taken, and hits are over-represented in it overall.
# Tg IFNy HTS: inhibitors of Toxoplasma gondii growth with IFN-gamma | Toxoplasma gondii growth in IFN-gamma-treated host cells; hits give low values | activity change, negative = inhibition, % (no concentration beside the values) | hit rate 3.8% among 69,000 | AID 1259416; in the data active means activity change below about -70%, passing the limit was not always enough;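 further: host cells are HeLa cells infected with Toxoplasma gondii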
# * hit, by the source's call; i = inactive; ! = not confirmed by another sample.
SMILES,Tg IFNy HTS
CN(C)CCCN1c2ccccc2CCc2ccc(Cl)cc21,-70*!
Cc1cccn2c(CC(=O)N3CCNCC3C(=O)N3CCOCC3)cnc12 (stereo not drawn),47
CCOc1ccc(C(=O)N2CCC(C)(C(=O)NCc3ccc(F)cc3F)CC2)cc1,-2
CC1CCN(c2ncnc3c2cnn3CC(=O)Nc2cccc(Cl)c2)CC1,-87*
CC1CCN(S(=O)(=O)c2ccc3c(c2)CCC(=O)N3CC(=O)Nc2ccc3c(c2)OCCO3)CC1,-88*
Cc1cc(N(C)CC2CCCCO2)nc(N2CCOCC2)n1 (stereo not drawn),-38
COc1ccccc1NC(=O)c1ccc2nsnc2c1,70
O=[N+]([O-])c1nccn1CC(O)CN1CCCCC1 (stereo not drawn),2
Cn1cc(C2COC3(CCCN(C(=O)c4ccccc4F)C3)C2)cn1 (stereo not drawn),-3
Cc1cccc(CNC(=O)Cn2c(=O)ccc3cc(S(=O)(=O)N4CCC(C)CC4)ccc32)c1,-14
CCOc1ccccc1NC(=O)c1c(O)c2cccnc2n(-c2cccc(F)c2)c1=O,100
Clc1ccc(-c2nc(NCc3ccc4c(c3)OCO4)ncc2-c2ncc[nH]2)cc1,-106*
Cn1cncc1CC1COC(=O)C1C(O)c1ccccc1 (stereo not drawn),10
O=S(=O)(c1ccc(F)cc1)N1CCCCN2[C@@H](CO)[C@H](c3ccc(-c4cncnc4)cc3)[C@@H]2C1,3
Cn1nnc2c1CCN(S(C)(=O)=O)C2COCC1CC1 (stereo not drawn),6
C[C@H](CO)N1C[C@H](C)[C@H](CN(C)S(=O)(=O)c2cccc(F)c2)Oc2ncc(C#CC3(O)CCCC3)cc2C1=O,60
CN1CCN(C(=O)Cc2ccsc2)Cc2cccnc21,-30
Cc1c(CN2CCCC2c2ccccn2)[nH]c2ccc(F)cc12 (stereo not drawn),1
Cc1ccsc1CNCCSc1nnnn1-c1ccccc1,-38
Cc1ccc(C)c(NC(=O)c2nnn(Cc3nc(-c4ccc(OC(C)C)cc4)oc3C)c2C)c1,11
COc1ccc(-c2c(C)nc3ccc(Cl)cc3c2-c2ccccc2)cc1OC,-95*
Cc1noc(C)c1C1CCCN1C(=O)Cn1nc(C(F)(F)F)cc1C (stereo not drawn),5
Cc1cc(C)c(NC(=O)Cn2c(=O)cc(C(=O)N3CCc4ccccc4C3)c3ccccc32)c(C)c1,8
COC(=O)c1cccc(C2CC(=O)Nc3cc(O)c(C)cc32)n1 (stereo not drawn),-81*
Cc1nonc1CC(=O)Nc1cccc(N2CCCC2)c1,-15
SMILES,Tg IFNy HTS
Cc1nc(C)c(C(=O)N2CCC[C@@H](Cn3nnc(-c4ccccn4)n3)C2)s1,-30
COc1ccc(CC2CN(C(=O)c3ccc4nc(C)[nH]c4c3)CCO2)cc1 (stereo not drawn),-4
CC(C)Nc1nc(-c2nnc(-c3cccc(Cl)c3)o2)nc2ccccc12,-40
Cc1noc(C)c1CN1CCOc2c(O)cc(-c3cccc(Cl)c3)cc2C1,-74*
COC(=O)COc1cc(C)nc(SC)n1,-13
Cc1cc(NC(=O)c2cccc3ccccc23)cc(C)c1OCC(=O)N1CCOCC1,-2
O=C(O)c1cc(-c2ccncc2)cc(S(=O)(=O)N2CCCC2)c1,2
CN(C)CCOCC1CN(Cc2ccccn2)Cc2ccnn2C1 (stereo not drawn),5
Cc1ccccc1Nc1nnc(-c2ccccc2)c(-c2ccccc2)n1,15
Cc1c(/C=C/c2ccnc(SCC(=O)Nc3ccccc3)n2)sc2ccccc12,-27
c1ccc(-n2ncc3c(NC4CCCCCCCCCCC4)ncnc32)cc1,30
FC(F)(F)Oc1ccc(Nc2n[nH]c(=S)s2)cc1,-92*
CCOc1ccccc1C(=O)N1CCC2(CC1)Nc1ccc(C)c(C)c1-n1cccc12,-13
COc1cc(NC(=O)Cn2ncc3c(N4CCC(C)CC4)ncnc32)cc(OC)c1OC,13
COc1ccc(-c2nc(C)c(-c3ccc(SCc4ccc(C(F)(F)F)cc4)nn3)s2)cc1,-26
Oc1ccc([C@H]2Oc3cc(O)cc(O)c3C[C@H]2O)cc1,7
CCOC(=O)c1cc(C)nc2c1c(=O)n(Cc1nc(-c3ccc(OC(C)C)cc3)oc1C)c(=O)n2C,-81*
O=C(c1cccc(Cl)c1)N1CCc2c([nH]c3ccccc23)C1c1cccnc1 (stereo not drawn),-82*
COc1ccc(C2CCCN2CC(=O)Nc2nccs2)cc1OC (stereo not drawn),7
CCNc1ncc(CN2CCCOc3c(cccc3OC)C2)cn1,0
CCC(=O)Oc1ccc(C(=O)Nc2ccc([N+](=O)[O-])cc2)cc1,110
CC(=O)O[C@]1(C(C)=O)CC[C@H]2[C@@H]3C=C(C)C4=CC(=O)CC[C@@H]4[C@H]3CC[C@@]21C,-21
OCC1(CCc2ccccc2)CCN(c2ccc3ccccc3n2)CC1,-77*
C=CC(=O)Nc1cccc(Sc2nc(Nc3ccc(N4CCN(C)CC4)cc3)ncc2Cl)c1,-82*
CN(C)C(=O)N1Cc2nc(C(=O)NCc3cccc(F)c3)oc2C1,7
SMILES,Tg IFNy HTS
O=C(O)c1cccnc1CN1CCN(C/C=C/c2ccccc2)CC1,1
Cc1ccccc1-c1nc(CN2C(=O)CSc3ccc(S(=O)(=O)N4CCCC4)cc32)c(C)o1,-80*
CCOC(=O)C1CCC(CNC(=O)N2CCC3(CC2)c2cccn2-c2ccc(C)cc2N3CC)CC1 (stereo not drawn),-10
CCCNC(=O)Cn1c(=O)cc(-c2nc(C3CC3)no2)c2ccccc21,-47
Oc1ccccc1CCc1nncn1-c1cccc(F)c1,3
CCOc1cccc(C2c3[nH]c4ccccc4c3CCN2C(=O)c2cc3ccccc3[nH]2)c1 (stereo not drawn),i
Cc1cccc(-c2nc(C)c(CCNC(=O)C(=O)Nc3ccc(C)cc3C)s2)c1,-7
CC(C)C(=O)NCc1csc(C2CCCN(C(=O)c3cc(F)ccc3F)C2)n1 (stereo not drawn),-7
Cc1cc(C)c(C(=O)N2CCCN(CC3CC3)C(C(C)C)C2)c(=O)[nH]1 (stereo not drawn),0
CC(C)c1nc(-c2cc(C(=O)N3CCCC3)c3ccccn23)cs1,-49
COc1cc(C)nc(OCCNC(=O)COc2ccc(Cl)cc2C)n1,-8
Cc1ccc2c(c1)NC1(CCN(C(=O)Nc3cccc(C(F)(F)F)c3)CC1)c1cccn1-2,81
CCN(C(=O)c1cccc(NC(=O)CSc2nncn2C)c1)c1ccccc1,7
Cc1oc(-c2ccc(OC(C)C)cc2)nc1Cn1nnc(C(=O)Nc2ccc(F)cc2F)c1C,-110*
CCn1c(CC2CCN(C(=O)C[C@@H]3C[C@@H]4C=C[C@H]3C4)CC2)nn(C)c1=O,1
COc1cccc(-c2nc(Cn3ccn4nc(-c5cccs5)cc4c3=O)c(C)o2)c1OC,-97*
O=C(CCc1c[nH]c2ccccc12)N1CCN(c2cc(-c3cccnc3)[nH]n2)CC1,104
Cc1ccccc1OC1CN(C(=O)CCN2CCCO2)C1,4
Cc1cc(C)nc(N2CC(=O)N(C)C2=N)n1,60
O=C(CC1N=C2c3ccccc3N=C(SCc3ccc(F)cc3)N2C1=O)NCc1ccccc1 (stereo not drawn),-19
CCOC(=O)c1cnn(C)c1NS(=O)(=O)c1ccc(Cl)cc1,-62
CC1=C(Oc2ccc(Cl)cc2)C(C)(O)N=C(C(F)(F)F)N1 (stereo not drawn),-24
